Activity calls are given as the source filed them.
How the values were obtained:
[1] = system: Plasmodium falciparum Sir2 (PF13_0152, Sir2A); assay: Plasmodium falciparum Sir2A binding compounds – biochemical, small-molecule microarray, 635 nm fluorescence, primary screen (AID 1098); conditions: fluorescence 635 nm, higher = more signal;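 note: score merges spot fluorescence intensity with its signal-to-noise ratio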
[2] = probe aDKK1 binding to arrayed compounds – biochemical, biotinylated probe, 635/667 nm fluorescence, primary screen (AID 1099); conditions: small-molecule microarray, higher = more signal;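 note: score merges 667nm spot fluorescence with signal to noise across triplicate slides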
[3] = probe aCHRDL2 binding to arrayed compounds – biochemical, biotinylated probe, 635/667 nm fluorescence, primary screen (AID 1100); conditions: small-molecule microarray, higher = more signal
[4] = change in splice reporter luminescence, either direction, cell-based, HEK293, spliceosome inhibition project, primary screen (AID 1101); conditions: HEK293 splicing luciferase reporter, 24 h, higher = more signal, called active from +8 up or from −8 down;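 note: HEK293 cells carrying a splicing-competent luciferase reporter gene; test concentration not given here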
[5] = molecular target: Fibroblast growth factor 10 (Homo sapiens) (UniProt O15520); assay: compounds binding fibroblast growth factor 10 – biochemical, small-molecule microarray, 635 nm fluorescence, primary screen (AID 1102); conditions: FGF10 binding, fluorescence 635 nm, higher = more signal
[6] = system: glycogen synthase kinase-3 (GSK3A per assay name; protocol says GSK3B); assay: compounds binding glycogen synthase kinase-3 – biochemical, small-molecule microarray, 635 nm fluorescence, GSK3A, primary screen (AID 1103); conditions: fluorescence 635 nm, higher = more signal; note: the record names both GSK3A and GSK3B
[7] = molecular target: Epidermal growth factor receptor (Homo sapiens) (UniProt P00533); assay: compounds binding epidermal growth factor receptor – biochemical, small-molecule microarray, 635 nm fluorescence, primary screen (AID 1104); conditions: EGFR binding, higher = more signal;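 note: score merges 667 nm emission intensity with spot signal to noise over triplicate slides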
[8] = molecular target: Follistatin-related protein 3 (Homo sapiens) (UniProt O95633); assay: compounds binding follistatin-related protein 3 – biochemical, small-molecule microarray, 635 nm fluorescence, primary screen (AID 1105); conditions: FSTL3 binding, higher = more signal;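 note: score merges emission near 667 nm and signal to noise per printed spot across three slides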
[9] = molecular target: Dickkopf-related protein 1 (Homo sapiens) (UniProt O94907); assay: small molecules binding DKK1 protein – biochemical, small-molecule microarray, 635 nm fluorescence scan, primary screen (AID 1106); conditions: higher = more signal;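 note: score merges emission near 667 nm with signal to noise over three replicate slides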
[10] = system: Inhibin beta A chain (activin A); assay: small molecules binding activin A – biochemical, small-molecule microarray, 635 nm fluorescence scan, primary screen (AID 1107); conditions: INHBA, higher = more signal;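 note: mouse activin A protein probed at 4.33 µg/mL on printed slides; score merges bound-protein fluorescence near 667 nm with spot signal-to-noise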
[11] = system: Human papillomavirus type 1a protein E7 (residues 44-93); assay: small molecules binding HPV E7 44-93 – biochemical, small-molecule microarray, residues 44-93, 635 nm fluorescence, primary screen (AID 1108); conditions: fluorescence 635 nm, higher = more signal;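 note: E7 fragment applied at 1 µg/mL in TBST for 1 h at 4 C; score combines spot fluorescence with its signal to noise ratio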
[12] = hepatitis C replication reporter changes, two-sided – Huh7 cells, luciferase reporter, HCV replication inhibitor project, primary screen (AID 1109); conditions: Huh7 HCV replicon luciferase reporter, 48 h; higher = more signal;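 note: huh7 hepatoma cells harbouring a luciferase neomycin HCV replicon reporter; luciferase luminescence as measure of HCV replicon replication; test concentration not given here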
[13] = molecular target: Left-right determination factor 2 (Homo sapiens) (UniProt O00292); assay: small molecules binding LEFTY2 protein – biochemical, small-molecule microarray, 635 nm fluorescence scan, primary screen (AID 1110); conditions: higher = more signal
[14] = molecular target: Calmodulin-1 (Homo sapiens) (UniProt P0DP23); assay: small molecules binding calmodulin-1 with EGTA – biochemical, small-molecule microarray, Cy5-labelled CALM1, profiling panel (AID 1111); conditions: Cy5-CALM1 binding fluorescence, higher = more signal;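 note: labelled calmodulin applied in Tris saline Tween buffer holding calcium plus EGTA and DTT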
[15] = molecular target: Calmodulin-1 (Homo sapiens) (UniProt P0DP23); assay: small molecules binding Ca-loaded calmodulin-1 – biochemical, small-molecule microarray, Cy5-labelled CALM1, plus calcium, artefact control for SMM control-protein annotation, profiling panel (AID 1112); conditions: Cy5-CALM1 binding fluorescence, higher = more signal;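 note: score merges spot fluorescence with signal to noise from triplicate slides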
[16] = probe aWnt5a binding to arrayed compounds – biochemical, biotinylated probe, 635/667 nm fluorescence, primary screen (AID 1113); conditions: small-molecule microarray, higher = more signal;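 note: score merges 667 nm fluorescence intensity with signal-to-noise per printed feature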
[17] = probe aShh binding to arrayed compounds – biochemical, biotinylated probe, 635/667 nm fluorescence, primary screen (AID 1114); conditions: small-molecule microarray, higher = more signal;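 note: probe is biotin-labelled aShh protein from a stem cell growth factor screen; measures binding of labelled protein to compounds printed on the slide; score merges feature fluorescence at 667 nm with signal-to-noise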
[18] = probe aNog binding to arrayed compounds – biochemical, biotinylated probe, 635/667 nm fluorescence, primary screen (AID 1115); conditions: small-molecule microarray, higher = more signal;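 note: probe is biotinylated aNog protein used at 0.15 µg/mL for 1 h at 4 C; z-score combines 667 nm fluorescence of each spot with its signal to noise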
[19] = molecular target: Torsin-1A-interacting protein 1 (Homo sapiens) (UniProt Q5JTV8); assay: compound microarray binding of lysate hLAP1 – cell lysate, small-molecule microarray, COS7 lysate, 635/667 nm fluorescence, primary screen (AID 1116); conditions: 635 nm fluorescence, higher = more signal
[20] = molecular target: Alpha-bungarotoxin (Bungarus multicinctus) (UniProt P60615); assay: compounds binding labelled alpha-BTX control protein – biochemical, small-molecule microarray, Alexa647 label, 635/667 nm fluorescence, artefact control for SMM control protein annotation, profiling panel (AID 1117); conditions: alpha-BTX-A647 binding fluorescence, higher = more signal
Alpha-bungarotoxin (Bungarus multicinctus), sequence (P60615 whole entry, looked up): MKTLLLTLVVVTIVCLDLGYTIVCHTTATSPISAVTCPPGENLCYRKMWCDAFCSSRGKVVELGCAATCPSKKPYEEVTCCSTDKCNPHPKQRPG

Follistatin-related protein 3 (Homo sapiens), sequence (O95633 whole entry, looked up): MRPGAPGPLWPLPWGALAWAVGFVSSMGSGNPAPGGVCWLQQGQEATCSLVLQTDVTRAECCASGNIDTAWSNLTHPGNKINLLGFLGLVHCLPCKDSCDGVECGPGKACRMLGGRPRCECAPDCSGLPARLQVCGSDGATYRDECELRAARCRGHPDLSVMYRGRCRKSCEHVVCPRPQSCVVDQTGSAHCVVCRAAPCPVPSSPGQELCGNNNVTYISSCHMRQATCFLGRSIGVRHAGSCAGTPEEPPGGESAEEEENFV
Fibroblast growth factor 10 (Homo sapiens), sequence (O15520 whole entry, looked up): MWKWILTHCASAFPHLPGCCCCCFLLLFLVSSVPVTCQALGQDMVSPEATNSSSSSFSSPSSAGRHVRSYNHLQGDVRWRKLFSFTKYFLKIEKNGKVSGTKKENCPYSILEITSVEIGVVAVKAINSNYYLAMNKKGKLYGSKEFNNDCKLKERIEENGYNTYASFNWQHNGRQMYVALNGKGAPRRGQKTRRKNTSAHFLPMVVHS
Left-right determination factor 2 (Homo sapiens), sequence (O00292 whole entry, looked up): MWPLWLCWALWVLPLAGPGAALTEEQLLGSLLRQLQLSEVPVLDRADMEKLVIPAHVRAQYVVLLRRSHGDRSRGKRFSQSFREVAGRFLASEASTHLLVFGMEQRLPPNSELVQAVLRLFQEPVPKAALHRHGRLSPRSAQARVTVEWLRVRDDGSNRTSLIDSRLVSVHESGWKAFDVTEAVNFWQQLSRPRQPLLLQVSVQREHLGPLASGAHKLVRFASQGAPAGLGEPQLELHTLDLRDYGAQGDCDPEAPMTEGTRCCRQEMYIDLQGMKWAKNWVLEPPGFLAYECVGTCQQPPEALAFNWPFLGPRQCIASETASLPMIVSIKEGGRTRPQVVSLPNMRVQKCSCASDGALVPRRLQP
Torsin-1A-interacting protein 1 (Homo sapiens), sequence (Q5JTV8 whole entry, looked up): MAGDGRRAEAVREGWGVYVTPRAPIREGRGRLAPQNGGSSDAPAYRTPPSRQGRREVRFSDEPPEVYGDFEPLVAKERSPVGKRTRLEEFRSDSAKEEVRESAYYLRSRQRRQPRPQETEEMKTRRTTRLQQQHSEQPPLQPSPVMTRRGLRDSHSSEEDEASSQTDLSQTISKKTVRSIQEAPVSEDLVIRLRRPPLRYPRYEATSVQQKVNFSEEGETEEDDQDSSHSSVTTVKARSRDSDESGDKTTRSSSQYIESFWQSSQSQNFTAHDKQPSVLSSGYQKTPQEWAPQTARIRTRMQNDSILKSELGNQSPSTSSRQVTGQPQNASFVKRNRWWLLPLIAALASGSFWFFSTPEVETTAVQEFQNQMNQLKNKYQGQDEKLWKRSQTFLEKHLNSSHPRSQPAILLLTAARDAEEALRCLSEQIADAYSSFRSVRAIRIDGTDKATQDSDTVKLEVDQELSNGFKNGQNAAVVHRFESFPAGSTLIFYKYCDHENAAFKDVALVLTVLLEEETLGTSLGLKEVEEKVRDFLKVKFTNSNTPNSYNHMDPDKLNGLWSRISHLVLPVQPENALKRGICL
Epidermal growth factor receptor (Homo sapiens), sequence (P00533 whole entry, looked up): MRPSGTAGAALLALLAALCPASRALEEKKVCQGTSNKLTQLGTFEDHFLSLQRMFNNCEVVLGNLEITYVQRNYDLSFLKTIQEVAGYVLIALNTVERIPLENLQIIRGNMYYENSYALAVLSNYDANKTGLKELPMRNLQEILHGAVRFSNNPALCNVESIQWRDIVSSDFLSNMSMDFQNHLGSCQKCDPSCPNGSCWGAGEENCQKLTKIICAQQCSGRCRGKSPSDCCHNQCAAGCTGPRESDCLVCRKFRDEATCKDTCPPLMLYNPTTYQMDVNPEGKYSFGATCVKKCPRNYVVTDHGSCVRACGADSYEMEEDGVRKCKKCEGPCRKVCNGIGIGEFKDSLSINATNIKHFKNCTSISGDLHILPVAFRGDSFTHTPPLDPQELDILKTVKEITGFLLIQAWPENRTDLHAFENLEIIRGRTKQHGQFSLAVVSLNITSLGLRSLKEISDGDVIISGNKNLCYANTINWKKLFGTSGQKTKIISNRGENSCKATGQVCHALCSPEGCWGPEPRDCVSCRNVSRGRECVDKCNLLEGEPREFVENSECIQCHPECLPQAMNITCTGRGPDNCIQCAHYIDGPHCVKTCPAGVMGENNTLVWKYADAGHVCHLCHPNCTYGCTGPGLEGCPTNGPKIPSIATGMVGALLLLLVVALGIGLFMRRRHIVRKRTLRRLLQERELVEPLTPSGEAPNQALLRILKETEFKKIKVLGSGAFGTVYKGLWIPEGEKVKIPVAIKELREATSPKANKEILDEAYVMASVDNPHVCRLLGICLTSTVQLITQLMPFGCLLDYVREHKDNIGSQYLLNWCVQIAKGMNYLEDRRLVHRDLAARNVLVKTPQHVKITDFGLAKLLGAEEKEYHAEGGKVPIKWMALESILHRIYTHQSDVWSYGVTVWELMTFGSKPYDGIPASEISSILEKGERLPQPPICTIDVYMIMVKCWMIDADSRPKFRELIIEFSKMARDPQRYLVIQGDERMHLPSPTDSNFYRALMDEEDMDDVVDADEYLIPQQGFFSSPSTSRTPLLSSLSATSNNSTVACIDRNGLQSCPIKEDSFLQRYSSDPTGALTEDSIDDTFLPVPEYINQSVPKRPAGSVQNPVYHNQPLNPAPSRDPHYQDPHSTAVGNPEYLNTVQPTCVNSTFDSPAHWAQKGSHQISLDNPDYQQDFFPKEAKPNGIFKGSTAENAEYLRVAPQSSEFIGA
Dickkopf-related protein 1 (Homo sapiens), sequence (O94907 whole entry, looked up): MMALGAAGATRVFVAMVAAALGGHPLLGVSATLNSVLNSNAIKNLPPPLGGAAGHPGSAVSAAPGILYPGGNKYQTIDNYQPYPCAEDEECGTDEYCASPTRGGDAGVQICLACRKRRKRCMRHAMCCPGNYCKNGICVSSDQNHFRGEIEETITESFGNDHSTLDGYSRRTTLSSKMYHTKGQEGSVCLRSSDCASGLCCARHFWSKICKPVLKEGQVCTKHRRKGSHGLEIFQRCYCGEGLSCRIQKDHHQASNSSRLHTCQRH

| SMILES | composite z-score [1] | composite z-score [2] | composite z-score [3] | z-score [4] | composite z-score [5] | composite z-score [6] | composite z-score [7] | composite z-score [8] | composite z-score [9] | composite z-score [10] | composite z-score [11] | z-score [12] | composite z-score [13] | composite z-score [14] | composite z-score [15] | composite z-score [16] | composite z-score [17] | composite z-score [18] | composite z-score [19] | composite z-score [20] |
| --- | --- | --- | --- | --- | --- | --- | --- | --- | --- | --- | --- | --- | --- | --- | --- | --- | --- | --- | --- | --- |
| COc1ccc(C(O)C2C=CC3C(=O)N(c4ccccc4)C(=O)C3N2Nc2ccc([N+](=O)[O-])cc2)cc1 (stereo not given) | 1.43 | 1.37 | 1.23 | 0.304 (inactive) | 0.774 | 0.998 | 0.0207 | 0.952 | -0.655 | 0.918 | 0.487 | -0.925 | -0.425 | 1.45 | 0.622 | 0.315 | 0.109 | -0.064 | 1.66 | 1.32 |
| CCCCCCc1nc(C2CC2)cc2c1[Si](C(C)C)(C(C)C)O[C@H]2c1ccccc1 | 0.454 | -0.312 | -0.191 | 0.214 (inactive) | 0.402 | -0.213 | 0.341 | 0.274 | 0.546 | 0.741 | -1.1 | -0.0742 | 0.359 | -0.806 | -0.852 | -0.154 | -0.157 | -0.422 | -0.186 | -0.271 |
| C=C(C)[C@@H]1CC=C(C(O)C2C=CC3C(=O)N(c4ccccc4)C(=O)C3N2Nc2ccccc2F)CC1 (stereo not given in full) | 1.15 | 0.671 | 0.972 | 0.869 (inactive) | 1.08 | 1.3 | 0.662 | 1.42 | -0.112 | 0.725 | 1.46 | -0.0769 | 0.341 | 1.41 | 0.797 | 0.0003 | -0.0858 | 1.4 | 1.04 | 1.19 |
| COc1ccc(-c2nc(-c3ccccc3)c3c(c2C)CO[Si]3(C(C)C)C(C)C)cn1 | -0.18 | -0.0958 | -0.505 | 0.0313 (inactive) | 0.984 | 0.729 | -0.0277 | 0.446 | 0.125 | 0.468 | 0.107 | -1.05 | 0.372 | -0.461 | -0.309 | -0.0405 | 0.0278 | -0.294 | 0.104 | 0.397 |
| Cc1ccc(S[C@]2(C(=O)O)CC(=O)N(C3Cc4ccccc4C3)[C@@H]2c2ccc(CO)cc2)cc1 | 1.02 | 0.526 | 1.08 | 0.2 (inactive) | 0.0926 | -0.775 | -0.846 | -0.946 | -1.69 | 1.19 | 0.0922 | -0.0907 | -1.07 | 0.967 | 1.1 | 0.0077 | -0.0322 | 0.649 | 0.0148 | 0.0125 |
| COCCOC(=O)N1C(=O)[C@@]2(c3cc(C#CC4=CCCCC4)ccc31)[C@H](c1ccc(O)cc1)N1[C@H](c3ccccc3)[C@H](c3ccccc3)OC(=O)[C@H]1[C@@H]2C(=O)N1CCN(c2ncccn2)CC1 | -0.0148 | -0.222 | 0.649 | -0.297 (inactive) | -0.769 | -0.858 | -1.04 | -1.85 | -1.22 | -0.918 | -0.444 | -0.131 | -0.742 | -0.676 | 0.451 | -0.195 | -0.138 | -0.445 | -0.201 | -1.11 |

From PubChem BioAssay
